Hits are enriched below; roughly 21% of the tested compounds scored in any of these assays.
CYP2C9 act = CYP2C9 (human) activation. P11712. AID 1024. activation factor at 5 µM. recombinant CYP2C9, luciferin-H conversion, luminescence; stronger effect = higher value; factor 1 = untreated enzyme, 0 = blocked. 96,000 compounds, 1.4% hits;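 active = activation factor of 2 or more for CYP2C9 at a 5 µM dose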
Target sequence (P11712 whole entry, looked up): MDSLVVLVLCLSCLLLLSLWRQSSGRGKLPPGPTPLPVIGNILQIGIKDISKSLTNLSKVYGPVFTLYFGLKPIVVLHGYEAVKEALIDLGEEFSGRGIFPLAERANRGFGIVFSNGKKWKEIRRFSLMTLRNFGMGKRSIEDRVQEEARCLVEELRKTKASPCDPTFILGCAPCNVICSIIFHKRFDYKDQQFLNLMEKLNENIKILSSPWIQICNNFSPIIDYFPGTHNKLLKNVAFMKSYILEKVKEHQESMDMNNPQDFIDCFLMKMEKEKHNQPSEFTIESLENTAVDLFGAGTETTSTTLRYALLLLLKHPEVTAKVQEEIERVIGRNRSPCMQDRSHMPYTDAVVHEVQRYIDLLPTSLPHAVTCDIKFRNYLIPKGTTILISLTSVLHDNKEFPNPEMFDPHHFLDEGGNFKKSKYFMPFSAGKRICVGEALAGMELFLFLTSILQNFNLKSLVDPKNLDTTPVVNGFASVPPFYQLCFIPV
MRP reversal = reverses drug resistance mediated by MRP; H69AR cells + 2 uM doxorubicin, CellTiter-Glo, 72 h; differential viability (reversal), % at 10 µM; 85,000 compounds, 0.04% hits; AID 602;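 active = viability drop by adding the cancer drug above about 55%, with treated viability meeting a 40% cutoff, limit read from the data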;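 note: larger differential means the compound sensitizes cells more to doxorubicin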
MRP-1 activ = activates MRP-1; 140,000 compounds, 0.61% hits; viability increase, % at 10 µM; H69AR cells + doxorubicin, viability rescue, CellTiter-Glo; AID 799;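 active = viability gain under doxorubicin at or above a set limit, the compound median plus 3 SD, cut at about 4.7% in these data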;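 note: MRP-1 overexpressing cells given doxorubicin 25 µM after compound pretreatment; 18-22 h compound pretreatment then 72 h with doxorubicin before readout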
CYP2C19 inhib = blocks human cytochrome P450 2C19 | P33261 | CYP2C19 Supersomes, luciferin-H EGE luminescence, 30 min | inhibition, % at 5 µM | 96,000 compounds, 21% hits | AID 778;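 active = CYP2C19 inhibition above a set limit at 5 µM in the primary screen, cut at about 50% in these data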
CYP2C19 act = activators of human cytochrome P450 2C19 | recombinant CYP2C19, luciferin-H EGE luminescence; stronger effect = higher value; 0 = fully inhibited enzyme, 1 = untreated enzyme | 96,000 tested, under 10 active | P33261 | activation factor at 5 µM;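 active = activation factor of at least 2 at 5 µM in the primary screen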
CYP2C9 inhib = blocks human cytochrome P450 2C9 | P11712 | CYP2C9 Supersomes, luciferin-H conversion, luminescence | inhibition, % at 5 µM | 96,000 compounds, 20% hits | AID 777;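 active = blocking of liver enzyme CYP2C9 beyond about 50% at 5 µM, limit read from the data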
Hits are given with their value; 0 = inactive; - = no result given.

SMILES	CYP2C9 act	MRP reversal	MRP-1 activ	CYP2C19 inhib	CYP2C19 act	CYP2C9 inhib
Cc1cccc(CCNS(=O)(=O)c2cnc[nH]2)c1	0	0	0	61	0	92
Cc1cccc(C)c1N(CC(=O)Nc1cccc(N(C)S(C)(=O)=O)c1)S(C)(=O)=O	0	0	0	0	0	58.5
O=S(=O)(c1ccc2nc(COc3ccccc3)[nH]c2c1)N1CCOCC1	0	0	0	0	0	0
CCOP(=O)(OCC)c1nc(/C=C/c2ccccc2)oc1NCc1ccccc1	0	0	0	56	0	0
O=C(Cc1cccs1)Nc1nnc(SCc2cccc3ccccc23)s1	-	-	0	-	-	-
N#Cc1c(-c2ccccc2)c(-c2ccccc2)n(Cc2ccco2)c1NC(=O)c1cccs1	0	-	0	0	0	64
CCN(CC)Cc1cc(NC2=NS(=O)(=O)c3ccccc32)ccc1OC(=O)c1ccccc1	-	-	0	-	-	-
Cc1csc(NC(=O)c2cc3c(s2)CCCC3)n1	0	0	0	0	0	0
COc1cccc(NC(=O)CSc2nnc(Cc3cccn3C)n2-c2ccc(F)cc2)c1	0	0	0	0	0	84
O=C(NNS(=O)(=O)c1ccc(Cl)cc1)c1cnn(-c2ccccc2)c1-n1cccc1	0	-	0	0	0	64
CCCCNC(=O)C1CCCN1C(=O)Nc1ccccc1 (configuration not stated)	-	0	0	-	-	-
C=CCNC(=O)C1CC(=O)N(c2ccc(OCC(=O)Nc3cccc(OC)c3)cc2)C1 (configuration not stated)	0	0	0	0	0	55.9
COc1ccccc1NC(=O)COC(=O)/C=C/c1ccccc1[N+](=O)[O-]	-	-	0	-	-	-
Cc1cc(NC(=O)CSc2nnc(-c3ccco3)n2Cc2ccccc2)no1	-	0	0	-	-	-
Cc1nc(SCC(=O)Nc2ccc(Cl)cc2[N+](=O)[O-])nc(C)c1C	-	-	0	-	-	-
COc1cccc(NC(=O)N(CCCN2CCOCC2)C(C)c2cc3cccc(OC)c3o2)c1 (configuration not stated)	0	0	0	66.5	0	66.9
COc1ccc(OC)c(C2/C(=C(\O)c3c(C)nc4ccccn34)C(=O)C(=O)N2CCCN(C)C)c1 (configuration not stated)	-	0	-	-	-	-
Cc1cc(C)c(C)c(S(=O)(=O)N2C(=S)NC(=O)C2C(C)C)c1C (configuration not stated)	0	-	0	0	0	0
O=[N+]([O-])c1c(C(Cl)Cl)nn(-c2ccccc2)c1N1CCCC1	0	-	0	56.2	0	0
COCCN(CC(=O)NCc1ccccc1)C(=O)CCC(=O)Nc1ccccn1	0	0	0	0	0	0
O=C(NC1CCCCC1)N(Cc1ccc(F)cc1)Cc1nc2ccccc2c(=O)[nH]1	0	0	0	0	0	0
Cc1cc(Cl)ccc1OCCCC(=O)NC1CCN(C)CC1	0	0	0	0	0	0
COc1cc(OC)cc(C(=O)Nc2cc(NC(=O)c3ccco3)ccc2OC)c1	0	0	0	0	0	0
Cc1ccc(N(CC(=O)NCc2ccncc2)S(C)(=O)=O)cc1	-	0	0	-	-	-
CC(=O)Nc1ccc(S(=O)(=O)NCCc2ccc(S(N)(=O)=O)cc2)cc1	0	-	0	0	0	0
SMILES	CYP2C9 act	MRP reversal	MRP-1 activ	CYP2C19 inhib	CYP2C19 act	CYP2C9 inhib
CCOc1ccc(NC(=O)CN2CCN(S(=O)(=O)c3ccc(Cl)cc3)CC2)cc1	0	0	0	80.1	0	0
CN(CC(=O)Nc1ccc(F)c(Cl)c1)S(=O)(=O)c1cccc2nsnc12	-	0	0	-	-	-
CCCC(c1nnnn1C(C)(C)CC)N1CCN(C2CCCC2)CC1 (configuration not stated)	0	0	0	59.8	0	0
COc1cc(CSc2nnnn2-c2ccc(C)cc2)cc(OC)c1OC	0	0	0	0	0	64.1
CC1(C)Cc2noc(N)c2C(C)(C)N1OC(=O)c1cccs1	0	0	0	97.8	0	83.2
Cc1ccc(NC(=O)CN(C)C(=O)CN2C(=O)NC(C)(c3ccccc3)C2=O)cc1 (configuration not stated)	0	-	0	0	0	0
O=C(NC1CC1)C1C2C3C4CC5C3C5C4C12 (configuration not stated)	0	0	0	0	0	0
COc1cc(NS(=O)(=O)c2ccc(NS(=O)(=O)c3ccccc3)cc2)nc(OC)n1	0	0	0	0	0	78
COc1ccc(NC(=O)CN2C(=O)C(C)Oc3ccccc32)c(OC)c1 (configuration not stated)	0	0	0	79	0	0
COc1ccc(S(=O)(=O)N(C)CC(=O)NC2CCCC2)cc1Cl	0	0	0	55	0	0
COCCn1c(N2CCN(c3ccc(OC)cc3)CC2)nc2c1c(=O)n(C)c(=O)n2C	0	0	0	0	0	59
CN(C)c1nc(N(C)C)nc(N(C#N)CN2C(=O)c3ccccc3C2=O)n1	-	-	0	-	-	-
COC(=O)C1C(=O)c2c([nH]c(C(=O)OCCOC(C)C)c2C)CC1C (configuration not stated)	0	0	0	0	0	59
O=C1CC(SC(=Nc2ccccc2)Nc2ccccc2)C(=O)N1c1cccc(Cl)c1 (configuration not stated)	0	-	0	0	0	0
N#CCCn1cc(/C=N/NC(=O)c2ccncc2)c(-c2ccc(F)cc2)n1	-	-	0	-	-	-
COc1ccc(-c2ccc(C#N)c(SCC(=O)Nc3sc4c(c3C#N)CCC4)n2)cc1OC	0	0	0	0	0	98.0
Cc1ccccc1NC(=S)NNc1ncc(C(F)(F)F)cc1Cl	0	-	0	77	0	0
CCC(C)NS(=O)(=O)c1ccc(S(=O)(=O)N(CC(=O)Nc2ccccc2)CC2CCCO2)cc1 (configuration not stated)	0	0	0	0	0	92
O=[N+]([O-])c1ccc(S(=O)(=O)NCC2CCCO2)cc1 (configuration not stated)	-	-	0	-	-	-
N#CCCN1CCN(C(=S)c2ccc(-c3ccc(Cl)cc3)o2)CC1	0	0	0	62	0	0
COc1ccccc1-c1c(C(F)(F)F)oc2cc(OC(=O)c3ccccc3[N+](=O)[O-])ccc2c1=O	0	-	0	55	0	62
CC(=O)Nc1ccc(S(=O)(=O)NCCc2ccc(F)cc2)cc1	0	0	0	58	0	0
Cc1c(C(=O)N(C)C)c2ccc(Cl)cc2n1O	-	-	0	-	-	-
COc1cccc(NC(=O)CSc2nncn2N)c1	0	0	0	0	0	0
Cc1cccc(NC(=S)Nc2ccc(N3CCOCC3)cc2)c1C	-	-	0	-	-	-
SMILES	CYP2C9 act	MRP reversal	MRP-1 activ	CYP2C19 inhib	CYP2C19 act	CYP2C9 inhib
CCOc1cc(/C=C2\SC(=Nc3ccccc3)N(c3ccccc3)C2=O)ccc1OCC(=O)O	-	-	5.9	-	-	-
CN(C)S(=O)(=O)c1ccc(C(=O)Nc2ccc(CCC(=O)N3CCCC3)cc2)cc1	0	0	0	0	0	59
COc1ccc(OC)c(NS(=O)(=O)c2ccc(N3CCCC3=O)cc2)c1	0	-	0	95.0	0	0
CCOCCCNC(=O)CCCOc1ccccc1	0	0	0	0	0	0
COc1ccc(Cn2c(-c3ccc(Br)cc3)c[n+]3ccccc23)cc1	-	-	0	-	-	-
COc1ccccc1-c1nnc(NC(=O)c2ccc(S(=O)(=O)N(C)C)cc2)o1	0	0	0	0	0	0

High-throughput results from PubChem.
